Source: PubChem BioAssay AID624330 (Southern Research Specialized Biocontainment Screening …, 2012)
In all, about 340,000 compounds went through this assay and about 2,100 (0.62%) were called active.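 The calls were made as follows: active = first-screen hits whose inhibition reached a set limit at any dose in the follow-up dose series; inconclusive = inhibition above the set first-screen limit but never retested; inactive = the rest.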 Not all results are given here. Measured potencies and affinities stand elsewhere.

biological target: Rac GTPase-activating protein 1 (Homo sapiens) (UniProt Q9H0H5); experiment: blockers of MgcRacGAP-driven Rac1 GTP hydrolysis – biochemical, ADP Hunter fluorescence, primary and confirmatory, confirmation (AID 624330); settings: MgcRacGAP-stimulated Rac1 GTP hydrolysis, at 30 µM, stronger effect = higher value, GST-tagged Rac1 F28L mutant substrate;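 also: fluorescence reports GDP produced by GAP-driven GTP hydrolysis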
Sequence (Q9H0H5 whole entry, looked up): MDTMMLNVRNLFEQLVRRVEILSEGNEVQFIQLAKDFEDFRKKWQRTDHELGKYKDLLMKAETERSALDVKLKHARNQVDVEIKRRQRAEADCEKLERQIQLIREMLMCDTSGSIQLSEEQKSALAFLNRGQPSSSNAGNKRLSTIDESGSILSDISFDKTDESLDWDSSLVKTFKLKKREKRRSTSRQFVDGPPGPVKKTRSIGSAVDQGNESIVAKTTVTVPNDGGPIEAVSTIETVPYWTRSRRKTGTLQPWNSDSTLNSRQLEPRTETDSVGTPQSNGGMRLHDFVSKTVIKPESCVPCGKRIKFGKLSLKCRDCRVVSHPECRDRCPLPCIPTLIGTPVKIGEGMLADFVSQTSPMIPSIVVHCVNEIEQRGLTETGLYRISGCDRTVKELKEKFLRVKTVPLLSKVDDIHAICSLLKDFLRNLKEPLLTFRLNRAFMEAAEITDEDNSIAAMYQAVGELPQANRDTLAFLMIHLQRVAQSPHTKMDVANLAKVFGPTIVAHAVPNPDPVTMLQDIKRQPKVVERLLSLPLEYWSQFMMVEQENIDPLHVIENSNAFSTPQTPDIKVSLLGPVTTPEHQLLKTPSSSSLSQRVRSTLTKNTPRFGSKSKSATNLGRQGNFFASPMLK

inhibition, inactive:
Cc1ccc(N2C(S)=C(C#N)C(=O)NC2c2ccco2)cc1 (centres undefined) 49.9%
N#CC1=C(S)N(c2ccccc2)C(c2ccc(-c3ccc(Cl)c(Cl)c3)o2)NC1=O (centres undefined) 24.7%
N#CC1=C(S)N(c2ccccc2)C(c2ccc(-c3cc(Cl)ccc3Cl)o2)NC1=O (centres undefined) 19.7%
N#CC1=C(S)N(c2ccccc2)C(c2ccco2)NC1=O (centres undefined) 1.78%
COc1ccc(C2NC(=O)C(C#N)=C(S)N2c2ccccc2)cc1OC (centres undefined) 42.4%
COc1ccc(N2C(S)=C(C#N)C(=O)NC2c2ccco2)cc1 (centres undefined) 38.5%
O=C(COC(=O)c1cc(F)c(F)cc1Cl)NC1CCCCCC1 -27.4%
CCN(CC)S(=O)(=O)c1ccc(N2CCN(c3ccccc3O)CC2)nc1 5.53%
Clc1ccc(NCc2nnc3n2CCCCC3)cc1 10.6%
CC(=O)N1CCOc2ccc(S(=O)(=O)Nc3ncccc3C)cc21 4.93%
Cc1ccc(NC(=O)Cc2nc(COC(=O)c3c(F)cccc3Cl)cs2)cc1 2.55%
O=C1c2ccccc2/C(=C\c2ccc(Br)s2)N1c1ccccc1 1.75%
COc1ccc(N2CCN(C(=O)c3cc(=O)[nH]c4ccccc34)CC2)cc1 18.3%
COc1ccc(C(OCC(O)CN2CCC(O)CC2)c2ccc(OC)cc2)cc1 (centres undefined) 6.25%
OC(COC(c1ccc(F)cc1)c1ccc(F)cc1)CN1CCCC1 (centres undefined) 31.4%
COc1ccc(N2CCN(CC(O)COC(c3ccccc3)c3ccccc3)CC2)cc1 (centres undefined) 8.7%
OC(COC(c1ccc(F)cc1)c1ccc(F)cc1)CN1CCc2ccccc2C1 (centres undefined) 20.1%
CCOC(=O)Cc1csc(NC(=O)c2ccc(C)o2)n1 3.9%
Cc1nc(SCc2ccc([N+](=O)[O-])cc2)nc2ccccc12 8.16%
O=C1CSC(=S)N1c1ccccc1 -7.87%
O=C(COc1ccccc1)NN1C(=O)CSC1=S 6.09%
O=C(Cn1cc([N+](=O)[O-])cn1)NCc1cc2ccccc2[nH]1 8.44%
CCOc1cc(N2CCOCC2)c(OCC)cc1NC(=O)c1ccc(C)cc1 19.8%
CCOc1cc(N2CCOCC2)c(OCC)cc1NC(=O)c1ccccc1 27.1%
CCOc1cc(N2CCOCC2)c(OCC)cc1NC(=O)c1cc(C)cc(C)c1 10.8%
CCOc1cc(N2CCOCC2)c(OCC)cc1NC(=O)Cc1ccccc1 10.9%
CC(C)CN1CC(Br)C(=O)NC1=O (centres undefined) 4.9%
COc1ccc(CCNC(=S)Nc2ccccc2)cc1 12.5%
COc1ccc(C)cc1NC(=O)C(=O)N/N=C(\C)CC(=O)Nc1cccnc1 -2.35%
N#CCC(=N)N1CCN(c2ccc(F)cc2)CC1 1.28%
CN(C(=O)OC(C)(C)C)[C@H](Cc1ccccc1)C(=O)N[C@H]1CCCCNC1=O 4.78%
CCS(=O)(=O)c1ccc(O)c(NC(=O)/C=C/c2ccccc2)c1 5.42%
Cc1cc(NC(=O)/C=C/c2ccccc2)c(C(C)C)cc1O 12.2%
CCC1(c2ccccc2)NC(=O)N(CC(=O)N(CC(=O)Nc2ccccc2C(F)(F)F)Cc2ccco2)C1=O (centres undefined) 1.52%
COc1ccc(C)cc1NC(=O)c1cc(S(=O)(=O)N2CCOCC2)cn1C 10.3%
CCOC(=O)C1CCN(C(=O)COC(=O)c2oc3ccccc3c2C)CC1 7.79%
CCOC(=O)N/N=C/c1ccc(OC)c(O)c1 18.6%
COc1ccc(/C=N/NC(=O)c2ccc(=O)[nH]n2)cc1OC 8.66%
COc1cc(/C=N/NC(=O)c2cccc(C(=O)N/N=C/c3ccc(O)c(OC)c3)n2)ccc1O 9.56%
COc1ccc(/C=N/NC(=O)c2cccc(C(=O)N/N=C/c3ccc(OC)c(OC)c3)n2)cc1OC 5.53%
CC(C)NC(=O)c1cc2n(n1)C(C(F)(F)F)CC(c1ccco1)N2 (centres undefined) 5.2%
C=CCn1c(SCC(=O)NCCOC)nnc1-c1cc2c(s1)CCC(CC)C2 (centres undefined) 7.45%
O=C1c2cc([N+](=O)[O-])ccc2-c2ncccc21 -4.67%
Cn1c(=O)[nH]c(=O)c2c1nc(Sc1ccccc1)n2CCc1ccccc1 0.88%
CCC(C)(O)c1[nH]c2ccc(C(F)(F)F)cc2c1C (centres undefined) 5.14%
O=C1c2ccccc2C(=O)c2c(Nc3ccc(CCO)cc3)ccc(O)c21 15.2%
CN1C(=O)c2cccc(NCCCN3C(=O)c4ccccc4C3=O)c2C1=O 10.7%
OCCNCCO -1.48%
CNc1cccc2c1C(=O)c1ccccc1C2=O 6.76%
O=C1c2ccccc2C(=O)c2c(NCc3cccnc3)cccc21 1.26%
CN1C(=O)c2cccc(NCCCCCCN3C(=O)c4ccccc4C3=O)c2C1=O 5.81%
CC(C)Oc1ccc(C(=O)NC2=NCCS2)cc1 6.37%
Cc1cccc(NC(=O)CSc2nnnn2-c2cccnc2)c1 4.2%
Cc1cc(C)c(NC(=O)CN(C)C(=O)CCN2C(=O)C3CCCCC3C2=O)c(C)c1 (centres undefined) 11.4%
Cn1c(SCC(=O)NCC2CCCO2)nnc1-c1cccc(NC(=O)c2ccccc2F)c1 (centres undefined) 2.1%
COCCCNC(=O)COc1ccc(S(=O)(=O)Nc2ccccc2)cc1 5.23%
NCC12CC3CC(CC(O)(C3)C1)C2 9.89%
NC(=O)CC12CC3CC(C1)CC(CC(N)=O)(C3)C2 -1.41%
COCC(C)NCc1cccc2ccccc12 (centres undefined) 26.8%
COCC(C)NCc1ccc(C)cc1C (centres undefined) 16.8%
CCOc1ccccc1N1CC(C(=O)Nc2cc(Cl)ccc2C)CC1=O (centres undefined) -1.6%
Cc1ccc(Cl)cc1N1CCN(C(=O)CN(C2CCCCC2)S(C)(=O)=O)CC1 1.2%
O=C(Nc1ccccc1Cl)C1CCN(S(=O)(=O)c2cccc3nonc23)CC1 -1.65%
CCN(CC)c1ccc(CNc2ccc3c(c2)ncn3C(C)(C)C)cc1 6.25%
CCOc1cc(/C=N/Nc2cc(C)nc(-n3nc(C)cc3C)n2)ccc1O 11.4%
CCOc1ccc(/C=N/Nc2nc(=O)[nH]nc2C)cc1OC 7.43%
CCOc1cc(/C=N/Nc2nncc(-c3ccccc3)n2)ccc1O 13.6%
CCOc1cc(/C=N\Nc2nc(-c3ccc(C)cc3)c(NC(C)=O)s2)ccc1O 8.08%
C[C@H](CO)N1C[C@H](C)[C@@H](CN(C)C(=O)Nc2ccc(C(F)(F)F)cc2)Oc2ccc(NS(=O)(=O)c3cccs3)cc2C1=O 6.16%
CC(C)NC(=O)CCCc1cn(C)c2ccccc12 3.62%
COCCNC(=O)c1onc(CSc2ccccc2)c1C(=O)O 7.12%
CC(C)CN(C(=O)COC(=O)/C=C/c1ccc(Cl)c(Cl)c1)c1c(N)n(Cc2ccccc2)c(=O)[nH]c1=O 10.7%
COc1cc(/C=C/C(=O)OCC(=O)NCc2ccccc2OC)ccc1O -4.08%
COc1cc(/C=C/C(=O)O)ccc1O 22.1%
COC(=O)c1ccc(CNC(=O)COC(=O)/C=C/c2cc(OC)c(OC)c(OC)c2)cc1 -11.7%
COC(=O)c1ccc(CNC(=O)COC(=O)/C=C/c2ccc(OC)c(OC)c2)cc1 1.48%
CCN(C(=O)COC(=O)/C=C/c1ccc(OC)c(OC)c1)c1c(N)n(Cc2ccccc2)c(=O)[nH]c1=O 4.28%
COc1cc(/C=C/C(=O)OCC(=O)N(C)Cc2ccccc2)cc(OC)c1OC 5.49%
COc1ccc(/C=C/C(=O)OCC(=O)NCc2ccccc2)cc1OC -1.57%
CCOC(=O)C(Cc1c(F)cccc1Cl)c1ccnc2nc(N)nn12 (centres undefined) 7.53%
CCC(CC)CN1C(Nc2ccccc2)=NC[C@@H]1CC(C)C 7.15%
Cn1c(SCC(=O)NNC(=O)c2ccc(Br)cc2)nnc1-c1cccnc1 6.67%
CC1CN(CC(=O)NN=C(c2ccccc2)c2ccccc2)CC(C)O1 (centres undefined) 8.46%
Cc1cccc2sc(NC(=O)CSc3nc4ccccc4o3)nc12 7.18%
CC(Sc1ncnc2ccccc12)C(=O)Nc1ccc2c(c1)OCO2 (centres undefined) 5.78%
COc1ccc(OC(C)C(=O)N2CCN(c3ccccn3)CC2)cc1 (centres undefined) -1.84%
CC1CCCN(C(=O)COC(=O)CNS(=O)(=O)c2ccc3ccccc3c2)C1 (centres undefined) 11.5%
COc1cc(/C=C/C(=O)OCC(=O)NCCCc2ccccc2)cc(OC)c1OC 2.15%
COc1ccc(/C=C/C(=O)OCC(=O)NCCCc2ccccc2)cc1OC 1.47%
O=C(NCCc1c[nH]c2ccccc12)C(=O)NCC(c1ccco1)N1CCN(c2ccc(F)cc2)CC1 (centres undefined) 5.54%
C[C@@H]1CN([C@@H](C)CO)C(=O)c2cc(-c3ccccc3F)cnc2O[C@H]1CN(C)Cc1cccc(F)c1 5.55%
COc1ccc(OC)c2c(C)cc(C)nc12 4.59%
COc1cccc2c(C)c(C(=O)O)[nH]c12 7.15%
COc1ccc(N(CC(=O)Nc2ccc(OC)c(OC)c2)S(=O)(=O)c2ccccc2)cc1Cl 12.2%
